The list shows a part of the results. No count for the full screen is at hand.
Biological target: furin, P09958
Assay: furin cleavage Z-score vs untreated control; higher = more cleavage, active = 3.5 or more, inactive = 1 or less, 8 variable residues between constant flanks
Summary of the method: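 Reactions of 0.01 ml ran for 7.5, 15 or 30 min in 50 mM HEPES pH 7.5 with CaCl2 and NaCl, at 1:10 enzyme:substrate. In them, purified furin acted on bead-held 8-mer peptides fused to a cDNA oligonucleotide. The cleavage Z-score was obtained by lowess-adjusting log sequencing counts of released DNA against furin-free reactions and scaling by median absolute deviation.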

Chain of furin, P09958 (P09958 whole entry): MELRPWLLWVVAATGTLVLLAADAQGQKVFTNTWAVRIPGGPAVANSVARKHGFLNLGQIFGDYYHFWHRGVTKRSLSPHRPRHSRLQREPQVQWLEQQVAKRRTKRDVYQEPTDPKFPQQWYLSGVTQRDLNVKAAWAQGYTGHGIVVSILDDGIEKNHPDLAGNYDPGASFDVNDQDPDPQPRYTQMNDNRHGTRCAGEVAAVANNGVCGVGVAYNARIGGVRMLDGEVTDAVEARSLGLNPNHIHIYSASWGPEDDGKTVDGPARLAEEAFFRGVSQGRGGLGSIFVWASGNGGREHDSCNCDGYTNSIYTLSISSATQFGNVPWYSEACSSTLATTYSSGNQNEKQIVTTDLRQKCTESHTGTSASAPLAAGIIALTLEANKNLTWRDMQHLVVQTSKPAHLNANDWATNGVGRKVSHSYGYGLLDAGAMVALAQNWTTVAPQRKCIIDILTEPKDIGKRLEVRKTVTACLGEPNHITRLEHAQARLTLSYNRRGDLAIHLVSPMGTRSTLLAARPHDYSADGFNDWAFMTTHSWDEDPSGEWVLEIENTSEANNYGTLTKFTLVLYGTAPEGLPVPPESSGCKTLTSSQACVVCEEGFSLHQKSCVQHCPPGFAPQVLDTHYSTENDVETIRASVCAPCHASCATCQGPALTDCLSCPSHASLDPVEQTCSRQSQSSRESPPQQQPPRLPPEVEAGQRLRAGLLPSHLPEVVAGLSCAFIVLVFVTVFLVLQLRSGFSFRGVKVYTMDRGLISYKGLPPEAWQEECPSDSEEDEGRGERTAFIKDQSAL

Sequence	furin cleavage Z-score (7.5 min)	furin cleavage Z-score (15 min)	furin cleavage Z-score (30 min)
CAGLQDCTMLAGNASASA [HC1524]	1.18	0.431 (inactive)	0.816 (inactive)
CASCTTPCSGAGNASASA [HC1957]	0.117 (inactive)	-0.946 (inactive)	0.203 (inactive)
CARLYVGGPLAGNASASA [HC1500]	-0.16 (inactive)	0.662 (inactive)	0.78 (inactive)
CATGALVTPCAGNASASA [HC1374]	1.46	-0.486 (inactive)	-0.745 (inactive)
CAICQRVKRVAGNASASA [FS-1633]	0.73 (inactive)	-0.331 (inactive)	1.69
CADELAAKLVAGNASASA [HC861]	-0.523 (inactive)	0.896 (inactive)	0.946 (inactive)
CASLLRHHNLAGNASASA [HC1385]	-0.346 (inactive)	0.336 (inactive)	0.383 (inactive)
CARLLRHKRMAGNASASA [FS-188]	8.79 (active)	8.2 (active)	6.11 (active)
CALNERLKRVAGNASASA [FS-53]	2.86	3.12	3.89 (active)
CAIQARAKRVAGNASASA [FS-256]	4.63 (active)	3.93 (active)	4.73 (active)
CAYSHRWKRNAGNASASA [FS-112]	7.46 (active)	8.5 (active)	7.17 (active)
CAVDIRLKRVAGNASASA [FS-148]	0.517 (inactive)	1.34	1.54
CAVVICESAGAGNASASA [HC1531]	0.204 (inactive)	-0.473 (inactive)	1.4
CAEVVTSNWVAGNASASA [HC2221]	-0.745 (inactive)	-1.12 (inactive)	-0.494 (inactive)
CASPITYSTYAGNASASA [HC805]	0.448 (inactive)	0.103 (inactive)	-0.462 (inactive)
CADVVVVATDAGNASASA [HC876]	-1.44 (inactive)	-0.376 (inactive)	-0.463 (inactive)
CAIRTEEAIYAGNASASA [HC1487]	-0.614 (inactive)	-0.579 (inactive)	-0.877 (inactive)
CASQMETKLIAGNASASA [HC649]	1.65	0.44 (inactive)	-0.0666 (inactive)
CANTLHCPTDAGNASASA [HC449]	-0.243 (inactive)	-1.86 (inactive)	-0.583 (inactive)
CAYSHRHKRVAGNASASA [FS-903]	5.57 (active)	7.12 (active)	6.65 (active)
CALAWRSGRVAGNASASA [FS-817]	-2.25 (inactive)	-0.244 (inactive)	0.218 (inactive)
CAHLERHKRVAGNASASA [FS-1631]	7.08 (active)	8.35 (active)	8.68 (active)
CAVGLHEYPVAGNASASA [HC1235]	-0.411 (inactive)	-0.271 (inactive)	-1.96 (inactive)

Sequence	furin cleavage Z-score (7.5 min)	furin cleavage Z-score (15 min)	furin cleavage Z-score (30 min)
CAVVCCSVSYAGNASASA [HC2050]	-0.658 (inactive)	-0.454 (inactive)	-0.515 (inactive)
CAMEECSQHAAGNASASA [HC1763]	-0.182 (inactive)	-0.0436 (inactive)	1.21
CAMENCSQHLAGNASASA [HC1721]	0.959 (inactive)	2.87	0.898 (inactive)
CATFPCSGSWAGNASASA [HC1847]	-0.0484 (inactive)	-0.806 (inactive)	-1.82 (inactive)
CARQYRSAYYAGNASASA [FS-2591]	-0.594 (inactive)	0.967 (inactive)	2.18
CAIPDREVLYAGNASASA [HC1008]	-1.25 (inactive)	-0.885 (inactive)	-0.354 (inactive)
CAQTKQSGENAGNASASA [HC948]	-0.725 (inactive)	-1.67 (inactive)	-1.53 (inactive)
CADQKRSLESAGNASASA [FS-2246]	-0.764 (inactive)	-1.16 (inactive)	-0.0942 (inactive)
CAYPKRSSEVAGNASASA [FS-2323]	-0.277 (inactive)	-2 (inactive)	0.081 (inactive)
CARQKRSVENAGNASASA [FS-3038]	10.2 (active)	9.71 (active)	8.9 (active)
CALQKRSSRHAGNASASA [FS-2631]	5.41 (active)	7.89 (active)	8.89 (active)
CARQKRSDLYAGNASASA [FS-1966]	4.32 (active)	5.36 (active)	5.43 (active)
CAIGKRSVEYAGNASASA [FS-1984]	1.53	2.52	3.58 (active)
CARQKRILVNAGNASASA [FS-1768]	-0.183 (inactive)	-1.46 (inactive)	0.612 (inactive)
CAATLCSALYAGNASASA [HC295]	1.6	-0.694 (inactive)	0.385 (inactive)
CAAWKSKKTPAGNASASA [HC1474]	-0.115 (inactive)	0.0818 (inactive)	-0.362 (inactive)
CAGRDKNQVEAGNASASA [HC685]	0.288 (inactive)	-0.161 (inactive)	-1.36 (inactive)
CAAQLHVWIPAGNASASA [HC588]	-0.31 (inactive)	-0.454 (inactive)	-0.108 (inactive)
CAINGLPVSAAGNASASA [HC659]	-0.744 (inactive)	-0.464 (inactive)	-0.336 (inactive)
CARQKRSSEAAGNASASA [FS-3037]	9.89 (active)	9.51 (active)	6.34 (active)
CAWSTVSSEAAGNASASA [HC1363]	1.2	-0.449 (inactive)	0.19 (inactive)
CARQKRIHSAAGNASASA [FS-2361]	-1.05 (inactive)	-0.069 (inactive)	-0.712 (inactive)
CARQKRSVSIAGNASASA [FS-2170]	3.57 (active)	5.04 (active)	6.27 (active)

— the supplement of paper PMC3545927
